# Source: PubChem BioAssay (National Center for Advancing Translational Sciences (NCATS))
# Sampled rows, rich in hits. Any-hit rate of the full collection: about 3.6%.
# D1 ag – activates the human D1 dopamine receptor; actives 1% (n = 360,000); AID 504660; activation, % at 2 µM; HEK293 T-REx D1 cells, calcium flux, agonist mode; also: 0% is about no effect
#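 Agonism was scored from calcium flux recorded over 180 s (1 read/s) after pintool compound addition, following a 10-cycle baseline. Cells were inducible force-coupled HEK293 TREx D1, plated overnight at 30 C and loaded with no-wash calcium dye.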
# D1 antag – blocks dopamine activation of the human D1 receptor. P21728. HEK293 TREx D1 cells, calcium flux, dopamine EC80; stronger effect = lower value. activity change, negative = inhibition, % at 10 µM. actives 3.2% (n = 360,000); in the data active = activity change below about -30%; also: % is scaled to controls: 0 for no effect and ±100 for the full control effect
#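 Tetracycline-induced HEK293 Trex D1 cells, force-coupled to calcium, dye-loaded; compounds added and read 180 s, then EC80 dopamine added and calcium flux tracked kinetically another 180 s.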
# D1 PAM – enhances dopamine response at the human D1 receptor. potentiation, % at 10 µM. HEK293 TREx D1 cells, calcium flux, dopamine EC20 potentiation. actives 0.036% (n = 360,000). P21728. AID 504651; in the data active = potentiation above about 30%; also: 0% is about no effect
# LDHA inh – blocks human lactate dehydrogenase A. P00338. purified LDHA, NADH/diaphorase-resazurin fluorescence; stronger effect = lower value. AID 1347041. activity change, % (values are at about 110 or 230 µM). actives 0.15% (n = 480,000); in the data active = activity change below about -30%;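 also: plate controls were DMSO wells for no effect and wells without enzyme for full effect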
#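 Remaining NADH was detected by diaphorase (0.133 mg/mL) converting 37 µM resazurin to fluorescent resorufin, read at 0 and 20 minutes. The preceding 5-minute room-temperature reaction used 2 nM LDHA, 0.2 mM sodium pyruvate and 0.06 mM NADH at pH 7.4.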
# TRHR ag – activates the human TRH receptor; P34981; TRHR cells, calcium flux fluo-8, FDSS agonist mode; activation, % at 2 µM; actives 0.18% (n = 360,000); AID 493084; also: 0% is about no effect
# Target sequence (P34981 whole entry, looked up): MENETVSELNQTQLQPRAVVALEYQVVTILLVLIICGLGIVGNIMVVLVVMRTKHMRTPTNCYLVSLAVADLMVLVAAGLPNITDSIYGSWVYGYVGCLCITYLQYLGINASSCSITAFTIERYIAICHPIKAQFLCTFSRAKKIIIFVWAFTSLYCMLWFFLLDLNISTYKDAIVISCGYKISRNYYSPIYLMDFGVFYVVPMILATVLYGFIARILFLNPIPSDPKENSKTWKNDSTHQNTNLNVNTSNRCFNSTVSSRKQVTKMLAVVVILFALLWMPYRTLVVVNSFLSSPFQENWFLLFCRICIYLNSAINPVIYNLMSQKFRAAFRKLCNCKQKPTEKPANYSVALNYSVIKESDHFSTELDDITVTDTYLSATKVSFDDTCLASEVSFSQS
#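 TRHR-expressing cells, plated overnight in medium with 10% serum, were loaded with fluo-8 calcium dye at room temperature. After a 10 s baseline, library compound was pin-added and calcium release was recorded kinetically (ex 480/em 530) as agonist response.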
# TRHR PAM – allosterically enhances the human TRH receptor; actives 0.66% (n = 360,000); TRHR cells, fluo-8 calcium fluorescence, EC20 TRH enhancement; AID 493056; enhancement, % at 2 µM; P34981; in the data active = enhancement above about 30%; also: 0% is about no effect
#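 Enhancer read-out: after compound pinning and an initial kinetic agonist-mode read, an EC20 of TRH (10 nM final) was injected and fluo-8 calcium signal (Ex 480/Em 530) followed at 1 s/cycle for 100 cycles in TRHR-expressing cells.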
# * = called active by the depositor; nt = no result shown; ! = not active in a repeat. Rule as the data show it, unless noted: active = activation above about 30%; inactive = the rest.
SMILES,D1 ag,D1 antag,D1 PAM,LDHA inh,TRHR ag,TRHR PAM
CCCc1cc(C(=O)Nc2cc(Br)ccc2O)no1,40*,-15,-4,0,0,-5
CCOC(=O)CN1C(=O)S/C(=C/c2ccc3c(c2)n(C)c(=O)n3C)C1=O,1,6,1,-2,0,-3
CC1CCc2sc(C(=O)N/N=C3/CCCCc4ccccc43)cc2C1 (stereo not drawn),nt,nt,nt,5,nt,nt
O=C(C[n+]1ccc(Cl)c2ccc(Cl)cc21)c1ccc(F)cc1,nt,nt,nt,-2,nt,nt
NS(=O)(=O)c1ccc(CCNC(=O)c2ccc3ccccc3n2)cc1,2,-31*,-10,-5,0,-5
O=C(O)c1cc(Cl)c(C(=O)O)cc1Cl,nt,nt,nt,0,nt,nt
O=C(O)Cn1c2ccccc2c2n[nH]c(=S)nc21,0,-33*,-6,-1,0,-2
CC(C)=CC(=O)NCCc1ccsc1,nt,nt,nt,-3,nt,nt
CCNc1c(NC(=O)Nc2ccc(C)cc2)c(=O)oc2ccccc12,nt,nt,nt,9,nt,nt
O=S(=O)(Nc1cccc2ccccc12)c1cccc2ccccc12,3,-43*,-6,-2,0,-2
COC(=O)c1ccc(COC(=O)c2cc(=O)c3cc(C)ccc3o2)cc1,nt,nt,nt,3,nt,nt
Cc1ccc(CN2C(=O)C3(c4ccccc42)N(c2ccc(F)c(Cl)c2)C(=O)CS3(=O)=O)cc1 (stereo not drawn),nt,nt,nt,2,nt,nt
COCCN1C(=O)c2n[nH]c(-c3ccco3)c2C1c1ccc(OC)cc1 (stereo not drawn),nt,nt,nt,12,nt,nt
Clc1ccc(N2CCN(c3ncnc4nc[nH]c34)CC2)cc1Cl,nt,nt,nt,-31*,nt,nt
c1ccc(CCCNc2ncnc3nc[nH]c23)cc1,193*,-57*,2,-1,0,-2
CSc1ccc(NC(=O)c2ccc3c(c2)NC(=O)CCS3)cc1,nt,nt,nt,3,nt,nt
CC(=O)Nc1ccc(NC(=S)NC(=O)c2ccc(Cl)cc2)cc1,nt,nt,nt,4,nt,nt
CC(C)(C)NC(=O)NC(=O)CSc1ccc(S(=O)(=O)N2CCCCC2)cn1,8,-39*,5,1,1,1
C[C@@H]1NC(=O)c2cc([N+](=O)[O-])cc(I)c2OCC[C@@H](C(N)=O)NC(=O)[C@H](CCCCN)NC1=O,-1,11,2,1,-1,3
CCc1cc2c(SCC(=O)Nc3ccc(C(C)=O)cc3)ncnc2s1,nt,nt,nt,4,nt,nt
CCOc1ccc2oc(=O)cc(CN3CCN(c4ccccc4OC)CC3)c2c1,1,18,3,3,-1,47*
COc1ccc(C(=O)NNC(=O)CN2CCC(n3nnc4cc(F)ccc43)CC2)cc1,1,-34*,3,-6,0,2
C/C(=N/Nc1ccc(Cl)c(Cl)c1)c1ccc(Cl)c(Cl)c1Cl,nt,nt,nt,0,nt,nt
COC(=O)c1sc(N/N=C/c2ccc(C(C)C)cc2)nc1C,3,-37*,nt,5,2,6
C=C(C)CSc1nnc2n(N)c(=O)c3ccccc3n12,1,-19,15,0,0,-3
SMILES,D1 ag,D1 antag,D1 PAM,LDHA inh,TRHR ag,TRHR PAM
COc1ccc(C2=CC(c3ccc(F)cc3)n3nnnc3N2)cc1 (stereo not drawn),0,-8,-6,0,0,-2
O=C1C=C(NC2=CC3OC(c4ccccc4)OCC3OC2=O)CCC1 (stereo not drawn),3,-31*,-5,-2,-1,-8
CC(C)(C)c1ccc(C(=O)COC(=O)CN2C(=O)NC3(CCCC3)C2=O)cc1,7,-31*,-3,3,-3,16
Cc1ccc(NC(=O)CCc2c(C)nc3c(-c4ccc(F)cc4)c(C)nn3c2C)cc1F,2,5,-4,-1,0,7
CCOC(=O)C1=C(C)N=c2s/c(=C/c3ccc(OCC(=O)O)cc3)c(=O)n2C1c1ccc(SC)cc1 (stereo not drawn),30*,-15,-7,nt,19,-1
Cc1ccc(CNCc2cccn2-c2nnc(N3CCCC3)s2)cc1,24,3,-6,-5,-1,4
COc1cc(C(=O)Nc2nnc(C3CC3)s2)ccc1OCc1c(C)noc1C,2,-32*,-5,-10,0,-1
Cc1cccc(C)c1NC(=O)COC(=O)CSc1ccc2ccccc2c1,nt,nt,nt,7,nt,nt
CC(=O)c1cccc(NC(=O)COC(=O)[C@@H](NC(=O)OCc2ccccc2)C(C)C)c1,2,-95*,-9,-6,0,2
CNC(=O)C1CCN(Cc2cc3ccccc3n2Cc2ccccc2C)CC1,6,25,-2,-1,0,0
Cc1[nH]c2ccc(-c3nnc(SCC(=O)c4ccc(F)cc4)o3)cc2c1C,2,-40*,-7,-10,1,5
COc1ccc(COC(=O)C2CCN(S(=O)(=O)c3ccc(F)cc3)CC2)cc1,37*,-35*,-2,-3,2,-5
CC1(C)Cc2c(sc(NC(=S)NC(=O)c3ccccc3)c2C(=O)O)CO1,2,3,3,1,-1,3
O=C(Nc1nc(-c2ccc(Cl)s2)cs1)C1CC1,nt,nt,nt,-34*,nt,nt
CN(C(=O)CN1C(=O)NC(C)(c2cccc(Br)c2)C1=O)C1CCCCC1 (stereo not drawn),6,-57*,-3,-1,0,-5
COCCNC(=O)/C(C#N)=c1\s/c(=C\c2ccccc2OC(F)F)c(=O)n1Cc1ccccc1,-1,-7,-2,nt,103*,-13
COc1ccccc1Cn1c(-c2ccccc2OC)nc2ccccc21,-1,7,1,3,0,37*
CCN1C(=NCCc2c[nH]c3ccccc23)N[C@@H](c2ccccc2)C(C(=O)OC)=C1C,49*!,-9,-4,nt,3,2
COc1ccc(CN(C)CCc2ccccn2)cc1OC,-3,5,-1,-23,0,8
O=C(Nc1ccc(F)cc1)c1ccc2c(c1)CC(c1ccc(F)cc1)OC2=O (stereo not drawn),nt,nt,nt,-9,nt,nt
C/C(=C\COc1ccc2ccc(=O)oc2c1)CC[C@@H](O)C(C)(C)O,1,-1,-3,-4,0,1
CCCNC(=O)c1cc(=O)[nH]c2ccc(S(=O)(=O)N3CCOCC3)cc12,nt,nt,nt,10,nt,nt
O=C(c1ccoc1)N1CCC2(CC1)Oc1ccc(Cl)cc1C(=O)C21CC(c2cccnc2)=NO1 (stereo not drawn),5,-100*,-9,-4,2,-2
NC1=NC[C@H](Cc2ccccc2)N1CCCCC1CCCCC1,11,29,5,-1,0,3
O=C(CCCOc1ccccc1)N1CCN(S(=O)(=O)c2cccc(F)c2)CC1,9,34,-2,-4,0,-1
Cc1ccc(S(=O)(=O)NCC(=O)NCCc2c[nH]c3ccccc23)cc1C,0,-1,-3,2,-1,34*
CC(=O)c1c(OS(=O)(=O)c2cccc3cc(C)cnc23)ccc2c(C)cc(=O)oc12,nt,nt,nt,5,nt,nt
O=S(=O)(Cc1cc(Oc2ccccc2)nc(-c2ccccc2)n1)c1ccccc1,0,-33*,-5,0,0,2
CC(C)N(Cc1cnn(C)c1)C(=O)C1CC(=O)N(c2ccccc2)C1 (stereo not drawn),nt,nt,nt,5,nt,nt
Cc1ccc(/C=N/NC(=O)c2nnn(-c3nonc3N)c2-c2ccc3c(c2)OCO3)s1,49*,71,36*,-2,0,7
